# RBX1-CUL1 inh = inhibitors of human ROC1-CUL1 ubiquitin ligase activity; P62877+Q13616; in vitro K48 di-Ub FRET, acceptor:donor ratio, 45 min; inhibition, % at 10 µM; hit rate 0.6% among 140,000; AID 1347404; in the data active means inhibition above about 25%
# A number is an active result; - = inactive. Only a selection was taken, and hits are over-represented in it overall.
SMILES,RBX1-CUL1 inh
N#CC1CC(C#N)(c2ccccc2)CCC1=NC(=O)c1ccccc1 (stereo not given),-
O=C1CCC(=O)N1CSC(=S)N/N=C\c1ccco1,-
COC(=O)c1cc(C(C)C)sc1NC(=O)c1c(C)noc1C,-
COc1cc(C(=O)O)ccc1OC(=O)c1ccccc1OC(C)=O,-
O=C(O)C1=NN(c2ccccc2)C(=O)/C1=C\c1cccs1,25.8
Cc1ccc2nsnc2c1S(=O)(=O)Nc1ccccc1Br,-
CSc1cccc(CNC2CCCN(Cc3ccccc3F)C2)c1 (stereo not given),-
O=C1/C(=C/c2ccccc2)N=C(Oc2ccc(Cl)cc2)N1c1ccccc1,-
O=C1NN(c2ccc(I)cc2)C(=O)/C1=C\c1ccc(N2CCOCC2)cc1,-
O=C(Nc1cc2nn(-c3ccccc3)nc2cc1Cl)c1ccc(Br)cc1,-
Cc1cc(/C=C2\C(=O)NC(=S)N(c3cccc(F)c3)C2=O)c(C)n1-c1cccnc1,77.6
Cc1ccc(O)c(NC(=O)c2cnn3c(C(F)(F)F)cc(-c4ccc(Br)cc4)nc23)c1,-
CC1=NC(=O)C(C(=O)/C=C/c2ccccc2)=C(C)C1,-
CN1C(=O)C(C=NC2CCCC2)C(=O)N(C)C1=O,-
c1ccc(CSc2nc3ccccc3o2)c(CSc2nc3ccccc3o2)c1,-
Cc1c(C(c2ccc(Br)cc2)C2C(=O)Oc3ccccc3C2=O)c(=O)n(-c2ccccc2)n1C (stereo not given),-
c1cnc2c(CN3CCc4[nH]nc(-c5ccc6c(c5)OCO6)c4C3)cccc2c1,-
Cc1ccc2c(C)c(C(=O)N=C3C(=O)N(c4ccccc4)N(C)C3C)oc2c1C (stereo not given),-
Cc1[nH][nH]c(=O)c1C(c1c(C)[nH][nH]c1=O)c1cn(Cc2ccccc2Cl)c2ccccc12,68
O=C(CCn1nnnc1CN1CCOCC1)N1CCN(C2CCCC2)C(=O)C1,-
Nc1nc(N)c2c(F)c(N)ccc2n1,65.3
O=C1CSC2(C(=O)Nc3ccccc32)N1c1ccc(Br)cc1 (stereo not given),-
COc1cc(C=C2C(=O)OC(c3ccccc3)OC2=O)cc(Cl)c1O (stereo not given),-
CN1C(=O)C(Cc2ccc(Br)s2)=NC1=S,-
CC(=O)NC1OCC(O)C(O)C1O (stereo not given),-
SMILES,RBX1-CUL1 inh
O=C(COc1ccc(C2CCCCC2)cc1)Nc1ccccc1F,-
COc1cccc(C(=O)N=C2Cc3cc(OC)ccc3OC2=O)c1,-
COc1cc(C(=O)NCc2ccccc2)ccc1OC1OC(COC(C)=O)C(OC(C)=O)C(OC(C)=O)C1OC(C)=O (stereo not given),-
COc1cc(/C=C2\C(=O)N(c3ccccc3Cl)N=C2C)cc(I)c1O,78
Cc1cccc(C)c1N=C1N=C(SCC(=O)O)N(CC(N)=O)C12CCCC2,-
CCOc1cc(C2c3ccc(N)cc3OC(=N)C2C#N)ccc1O (stereo not given),-
CCCCOC(=O)c1cccc(NC(=O)C(C(C)C)N2C(=O)c3ccccc3C2=O)c1 (stereo not given),-
O=C1c2ccc(Br)cc2C(=O)N1CCc1ccccc1,-
Cc1ccccc1OCC(=O)NNc1ccc([N+](=O)[O-])cc1[N+](=O)[O-],36
CCCCOc1ccc(/C=C2/C(=O)N(c3cccc(Cl)c3C)N=C2C)cc1OC,-
CC1CCc2sc(C(=O)N3CCN(c4ccccn4)CC3)cc2C1 (stereo not given),-
COC(=O)C1=C(C)OC(=N)C(C#N)C1c1ccc(OC(C)C)c(OC)c1 (stereo not given),-
CCOc1ccccc1NC(=O)c1cccc(NS(C)(=O)=O)c1,-
N#Cc1sc2nc(-c3ccc4c(c3)OCO4)ccc2c1N,-
O=C1NN(c2ccc(I)cc2)C(=O)/C1=C\c1ccccc1O,-
O=C1NN(c2ccc(I)cc2)C(=O)/C1=C\c1cccc(I)c1,-
COc1ccc(/C=C/C(=O)N2CCc3c(cnc(C)c3CNC(=O)Cc3ccsc3)C2)cc1,-
COc1ccc(N=C2NC(=O)/C(=C/c3ccc(OCc4cccc(C(=O)O)c4)c(OC)c3)S2)cc1,-
O=C1C(=O)c2c(C(=O)c3cccs3)coc2-c2ccccc21,-
COc1cc(OC)nc(Oc2ccccc2C=NO)n1,-
O=C(O)COc1ccc(Br)cc1/C=C1/SC(=O)N(CC(=O)N2CCCC2)C1=O,-
COCCN1C(=O)C(Cc2ccc(-c3cccc(C(=O)O)c3)o2)=NC1=S,35
O=C1c2ccccc2C(=O)C(Cl)(Cl)C1(Cl)Cl,-
O=C1NN(c2ccc(Cl)cc2)C(=O)/C1=C/c1ccc(Cl)cc1,46
C[n+]1c2cc3ccccc3cc2n2nc3c(cc21)c1cccc2cccc3c21,97.1
SMILES,RBX1-CUL1 inh
Nc1ccc(/C=C\c2ccc(-n3nc4ccc5c(S(=O)(=O)O)cccc5c4n3)cc2S(=O)(=O)O)c(S(=O)(=O)O)c1,67.8
N#Cc1c(C(F)(F)F)cc(-c2cccs2)nc1SCc1cc2c(cc1Cl)OCO2,-
O=C1NC(=S)NC(=O)C1=Cc1cc(Cl)ccc1OCc1ccc(C(=O)O)cc1,-
COc1cc(NC(=O)CSc2nc(-c3ccc(C)cc3)nc3c2Cc2ccccc2O3)cc(OC)c1,-
O=C1NN(c2ccc(Cl)cc2)C(=O)/C1=C/c1cc(Br)cc([N+](=O)[O-])c1O,85
CCN(Cc1ccncc1)C(=O)CC1(c2cccc(C(F)(F)F)c2)CC(=O)N(C2CC2)C1=O (stereo not given),-
O=C1C(=O)N(c2nnc(SCc3ccccc3)s2)C(c2cccs2)C1C(=O)c1cc2ccccc2o1 (stereo not given),-
O=C1NN(c2cccc(C(F)(F)F)c2)C(=O)/C1=C\c1ccc(Br)cc1,-
O=C(/C=C/c1ccc2c(c1)OCO2)Sc1ccc(Cl)cc1,-
CCOc1cc(/C=C2\CC/C(=C\c3cc(Cl)c(O)c(OCC)c3)C2=O)cc(Cl)c1O,-
CC1=NN(c2ccccc2)C(=O)C1c1ccccc1 (stereo not given),-
CCOc1ccccc1/C=C1\SC(=Nc2cccc(Cl)c2C)NC1=O,25.9
CCN(CC)c1ccc(/C=C2\C(=O)NN(c3ccc(Cl)c(Cl)c3)C2=O)cc1,-
CCOC(=O)C1=C(C)N=c2s/c(=C/c3ccc(C(=O)O)cc3)c(=O)n2C1c1ccc(C(C)C)cc1 (stereo not given),90
O=C(C1COc2ccccc2O1)N1CCNCC1 (stereo not given),-
CC1(C)CC(=O)C2=C(C1)N(c1ccc(Cl)cc1)C(=N)C(C(=O)c1ccccc1)C2c1ccc([N+](=O)[O-])cc1 (stereo not given),-
COc1ccc(OC)c(C2C(C(=O)OC(C)C)=C(C)N=c3s/c(=C\c4ccc(O)cc4)c(=O)n32)c1 (stereo not given),-
CC(=O)N1c2ccccc2C2(O)N=C(C)SC12 (stereo not given),44
Clc1ccc(Nc2nc(N/N=C/c3ccc(Cl)cc3Cl)nc(N3CCOCC3)n2)cc1,-
O=C1OC2(CCCC2)OC(=O)C1=Cc1ccc(Nc2ccc(F)cc2)o1,-
CCOC(=O)c1cc(-c2ccc([N+](=O)[O-])cc2)n(NC(=O)COc2ccccc2C)c1C,-
COc1ccc(/C=C2/C(=O)NN(c3ccc(I)cc3)C2=O)cc1,-
CN1C(=O)C(O)(CC(=O)c2ccc(Cl)s2)c2ccccc21 (stereo not given),-
CCOc1ccc2c(c1)c(=O)c(S(=O)(=O)c1ccc(C)cc1)cn2Cc1ccccc1Cl,-
Cc1cccc(NC(c2cccc(OCc3ccccc3)c2)c2ccc3ccc(C)nc3c2O)n1 (stereo not given),-
O=C1NN(c2ccc(Cl)c(Cl)c2)C(=O)/C1=C/c1cccc([N+](=O)[O-])c1,-
O=C(NCC1CCCN(Cc2ccc3nonc3c2)C1)c1n[nH]c2ccccc12 (stereo not given),-

# High-throughput results from PubChem BioAssay.
